# Data from PubChem BioAssay (NCATS).
# Records with an inconclusive call do not appear. Where a call stands in place of a potency, no number is given. Calls of active or inactive are those of the source. Calls come from the whole dose curve; as a rule, active = well fitted cell-killing curve with a large enough effect; inconclusive = small, poorly fitted or top-dose-only effect, or effect the other way; inactive = no such curve, though single readings can be large or run the other way.
# Experiment: Quantitative High-Throughput drug screen in 47 multiple myeloma cell lines against the NCATS MIPE library collection: Delta47_JCRB cell viability assay (AID 1918925; note: nearly all actives have a fitted effect of over 45% in size)
# Conditions: Delta47 myeloma viability, CellTiter-Glo ATP, 48 h; series mostly up to 45.8 µM
# In short: (§1)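 Relative luminescence from CellTiter-Glo served as the viability signal, referenced to DMSO-treated (100%) and cell-free medium (0%) controls. Treatment lasted 48 hours at 37C with 500 cells per well.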
# Potency is the fitted concentration of half-maximal effect.
row,Structure (SMILES),Potency
1,CCN(CC)CCOc1ccc(C(=C(Cl)c2ccccc2)c2ccccc2)cc1,29.6 µM (active)
2,O=C1NC(=O)C(=Cc2ccc3nccnc3c2)S1,6.45 µM (active)
3,Cc1c[nH]c(C=C2C(=O)Nc3ccccc32)c1CCC(=O)O,inactive
4,Nc1ncnc2c1ncn2[C@@H]1O[C@H](CO)C[C@@H]1O,inactive
5,Cc1cc(OCCCc2c(C(=O)O)n(Cc3cccnc3)c3c(-c4c(COc5ccc(N6CCN([S+](C)(=O)[O-])CC6)cc5)nn(C)c4C)cccc23)cc(C)c1Cl,18.7 µM (active)
6,CC=C(C)C(=O)O[C@H]1C(C)=C[C@]23C(=O)[C@@H](C=C(CO)[C@@H](O)[C@]12O)[C@H]1[C@@H](C[C@H]3C)C1(C)C,5.26 µM (active)
7,O=c1c(-c2ccc(O)cc2)coc2cc(OC3O[C@H](CO)[C@H](O)[C@H](O)[C@H]3O)cc(O)c12 (stereo partly drawn),3.72 µM (active)
8,Nc1ncnc2c1ncn2[C@@H]1O[C@@H](CO)[C@H](O)[C@H]1O,inactive
9,C=CCc1ccc(O)c(-c2ccc(O)c(CC=C)c2)c1,18.7 µM (active)
10,CC(=O)O[C@]1(C(C)=O)CC[C@@H]2[C@@H]3C[C@H](C)C4=CC(=O)CC[C@]4(C)[C@H]3CC[C@@]21C,18.7 µM (active)
11,CC(=Cc1ccccc1)C=C1SC(=S)N(CC(=O)O)C1=O,inactive
12,Cc1ccc([C@@H]2O[C@H](CO)[C@@H](O)[C@H](O)[C@@H]2O)cc1Cc1ccc(-c2ccc(F)cc2)s1,20.9 µM (active)
13,COc1cc(O)c2c(c1)C(=O)c1cc(C)cc(O)c1C2=O,inactive
14,C[C@H]1[C@H](NC(=O)C(=NOC(C)(C)C(=O)O)c2csc(N)n2)C(=O)N1S(=O)(=O)O,inactive
15,CCC(=O)NC[C@H](Cc1ccc(OCCc2nc(-c3ccccc3)oc2C)cc1)NC(C)=CC(=O)c1ccc(C(F)(F)F)cc1,inactive

# Experiment: Quantitative High-Throughput drug screen in 47 multiple myeloma cell lines against the NCATS MIPE library collection: EJM_DSMZ cell viability assay (AID 1918926; note: nearly all actives have a fitted effect of over 30% in size)
# Conditions: EJM myeloma cell viability, CellTiter-Glo ATP, 48 h; series mostly up to 45.8 µM
# In short: as §1
row,Structure (SMILES),Potency
1,CC[C@H]1OC(=O)[C@H](C)[C@@H](O[C@H]2C[C@@](C)(OC)[C@@H](O)[C@H](C)O2)[C@H](C)[C@@H](O[C@@H]2O[C@H](C)C[C@H](N(C)C)[C@@H]2O)[C@](C)(O)C[C@@H](C)CN(C)[C@H](C)[C@@H](O)[C@]1(C)O,inactive
2,O=C(O)c1ccc(-c2cc3cccnc3c(-c3ccc4nonc4c3)n2)cc1,18.7 µM (active)
3,NC[C@@H]1O[C@@H](O[C@H]2[C@@H](O)[C@H](O[C@@H]3[C@@H](O)[C@@H](N)C[C@H](N)[C@H]3O[C@H]3O[C@H](CN)[C@@H](O)[C@@H](O)[C@H]3N)O[C@H]2CO)[C@H](N)[C@@H](O)[C@@H]1O,inactive
4,CCC(CC)[C@H](NC(C)=O)[C@@H]1[C@H](O)[C@@H](C(=O)O)C[C@@H]1N=C(N)N,inactive
5,CNC(=O)c1ccccc1Sc1ccc2c(C=Cc3ccccn3)n[nH]c2c1,23.5 µM (active)
6,Nc1ncnc2c1ncn2[C@@H]1O[C@H](CO)C[C@@H]1O,inactive
7,CC(=NNC(=S)N1CCC1)c1ccccn1,inactive
8,CCCCCN(C)CCC(O)(P(=O)(O)O)P(=O)(O)O,inactive
9,Cn1cc(C=C2C(=O)Nc3cccnc32)c2ccccc21,inactive
10,Nc1ncnc2c1ncn2[C@@H]1O[C@@H](CO)[C@H](O)[C@H]1O,inactive
11,C=CCc1ccc(O)c(-c2ccc(O)c(CC=C)c2)c1,23.5 µM (active)
12,CC(=O)O[C@]1(C(C)=O)CC[C@@H]2[C@@H]3C[C@H](C)C4=CC(=O)CC[C@]4(C)[C@H]3CC[C@@]21C,20.9 µM (active)
13,O=C(O)C=Cc1ccc(O)c(O)c1,13.2 µM (active)
14,CC(=Cc1ccccc1)C=C1SC(=S)N(CC(=O)O)C1=O,inactive
15,COc1cc(O)c2c(c1)C(=O)c1cc(C)cc(O)c1C2=O,inactive
16,C[C@H]1[C@H](NC(=O)C(=NOC(C)(C)C(=O)O)c2csc(N)n2)C(=O)N1S(=O)(=O)O,inactive
17,COc1ccc(-c2coc3cc(O)ccc3c2=O)cc1,inactive
18,CCC(=O)NC[C@H](Cc1ccc(OCCc2nc(-c3ccccc3)oc2C)cc1)NC(C)=CC(=O)c1ccc(C(F)(F)F)cc1,26.4 µM (active)
